Only some compounds are listed: those with a hit (about 19% of all), similar ones and a draw of the others.
IL1B secr inh = inflammasome signaling inhibition, IL-1 beta readout. THP-1 LPS/ATP IL-1B secretion, AlphaLISA, 16 h; active compounds read low. AID 743279. 360,000 compounds, 4.7% hits. activity change, % at 57.5 µM; in the data active means activity change below about -50%; inconclusive means mostly about -30% to -49%
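THP-1 cells pretreated 1 hr with compounds (up to 57.5 uM final), then stimulated with LPS (250 ng/mL final) plus ATP (1.25 mM final); secreted IL-1B measured by AlphaLISA after 16 hr, decreased signal indicating inhibition.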
HT1080-NT tox = kills 2HG-producing HT-1080-NT fibrosarcoma cells; HT-1080-NT fibrosarcoma viability, CellTiter-Glo ATP luminescence, 48 h; Potency, µM (doses to about 46.1 µM), for inactives: top-dose activity, negative = less viability, most hits filed as cytotoxic; 360,000 compounds, 1.6% hits; AID 686970;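 further: NT is the 2HG producing partner of a matched IDH1 knockdown line; potency means the concentration at half of the fitted maximal effect; 0% = DMSO-treated cells and -100% = media-only wells without cells; nearly all actives have a fitted effect of over 55% in size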
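750 cells/well, RPMI + 5% FBS; 2 h settle, compound pin-transfer, 48 h at 37 degrees C. CellTiter-Glo 10 min RT, luminescence. Normalized to DMSO and media-only wells.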
DT40 TDP1 CPT = growth inhibition of DT40 Tdp1-/-;hTDP1 cells with camptothecin (screen for TDP1 inhibitors) | 420,000 compounds, 12% hits | Potency, µM (series often up to 46.2 µM), without a hit: at the top dose activity change, negative = growth inhibition, usual class: inhibitors | chicken DT40 Tdp1-/-;hTDP1 cells + 20 nM CPT, ATP luminescence, 48 h; further: potency means the concentration at half of the fitted maximal effect; nearly all actives have a fitted effect of over 55% in size
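Chicken DT40 Tdp1-/- cells complemented with human TDP1, 400 cells/well, exposed to compounds plus 20 nM camptothecin for at least 48 h at 37 C; viability read as ATP content by CellTiter-Glo luminescence.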
ELG1 repair inh = ELG1-dependent DNA repair inhibition. HEK293T ELG1-luciferase reporter, luminescence, 16 h; DNA damage induced by 5-fluorouridine. Potency, µM (series often up to 46.1 µM), for the others: at the highest dose activity change, negative = inhibition, usual class: inhibitors. 330,000 compounds, 2.3% hits. AID 504467; further: potency means the concentration at half of the fitted maximal effect; nearly all actives have a fitted effect of over 55% in size
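Reporter activity after DNA damage by 5-fluorouridine is monitored. Compound-treated cells incubate 16 hr at 37 °C, then ONE-Glo is added for 30 min before luminescence reading.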
HT1080 IDH1KD tx = HT-1080 IDH1 knockdown cell toxicity (counter line); HT-1080 IDH1 knockdown viability, ATP luminescence, 48 h; Potency, µM (series often up to 46.1 µM), inactives show top-dose activity, negative = toxicity, most hits filed as cytotoxic; 360,000 compounds, 2% hits; AID 686971;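 further: potency means the concentration at half of the fitted maximal effect; 0% = DMSO wells and -100% = cell-free medium wells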
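Cytotoxicity counter-line: IDH1KD HT-1080, 48 h, CellTiter-Glo. Curves classed by r2, magnitude and activity.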
TDP1 cell noCPT = qHTS for Inhibitors of human tyrosyl-DNA phosphodiesterase 1 (TDP1): qHTS in cells in absence of CPT. DT40 Tdp1-/- hTDP1 cells, no CPT, ATP luminescence, 48 h. Potency, µM (top dose mostly 46.2 µM), for inactives: at the highest dose activity change, negative = growth inhibition, hits mostly inhibitors. 420,000 compounds, 15% hits. AID 686978, 2013; further: potency means the concentration at half of the fitted maximal effect; nearly all actives have a fitted effect of over 55% in size
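Chicken DT40 Tdp1-/- cells stably complemented with human TDP1 were seeded at 400 cells/well with DMSO in place of 20 nM camptothecin. After compound pinning, cells grew at least 48 hr at 37 °C; viability read by CellTiter-Glo luminescence.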
* hit, by the source's call; ? = inconclusive; . = not tested or not shown. Unless noted, the call rests on the fitted dose curve; in most records, active means well fitted curve in the direction sought with a large enough effect; inconclusive means small, poorly fitted or top-dose-only effect, or another doubt; inactive means no such curve, though single readings can be large; an effect the other way counts as inactive or inconclusive. Unless noted, on the % scale 0 is the no-effect control and ±100 the full control effect.

SMILES	IL1B secr inh	HT1080-NT tox	DT40 TDP1 CPT	ELG1 repair inh	HT1080 IDH1KD tx	TDP1 cell noCPT
C=CCC1(CC=C)CCCN1C(=O)c1ccc2oc(CCCC)nc2c1	-24	-4%	12µM*	.	-16%	10µM*
O=C(NNc1nc2ccccc2s1)c1ccc(F)cc1	3	10%	11%	?	-12%	-13%
COc1cc(CNC(=O)C2CCCCN2S(=O)(=O)c2ccc(F)cc2)cc(OC)c1OC (stereo not drawn)	.	.	?	.	.	12µM*
COc1cccc(CNCCSc2nnnn2C)c1OCc1ccc(Cl)cc1	.	.	21µM*	.	.	?
O=C(Nc1ccc(F)cc1)c1cccc(N2C(=O)C3C4C=CC(C5CC45)C3C2=O)c1 (stereo not drawn)	-75*	-10%	16µM*	16µM*	-21%	?
CCN1CCN(C(c2cccc(F)c2)c2c(O)cc(C)n(Cc3ccco3)c2=O)CC1 (stereo not drawn)	.	.	8%	.	.	4%
COC(=O)C1SCC2C(=O)N(Cc3ccc(Cl)cc3)CC(=O)N21 (stereo not drawn)	-8	-4%	9%	5%	-8%	-4%
Cc1cccc(NS(=O)(=O)c2ccc(C)c(C(=O)NCC(c3ccco3)N3CCCCC3)c2)c1 (stereo not drawn)	-3	-3%	21µM*	?	-3%	18µM*
COc1ccc(CCn2c3c(c(=O)[nH]c2=O)C(NC(=O)c2ccccc2F)(C(F)(F)F)C(=O)N3)cc1OC (stereo not drawn)	.	.	26%	.	.	2%
Cn1c(=O)c2cc(NC(=O)NCCc3ccccc3)ccc2n1Cc1cccc(C(F)(F)F)c1	-10	?	?	.	?	23µM*
COc1ccc(CC(=O)Nc2ccc3c(c2)OC2(CCCC2)O3)c(OC)c1	-18	13%	?	.	8%	?
CC1(C(=O)Nc2ccc3c(c2)OCCO3)CCC(=O)N1C1CCN(Cc2ccccc2)CC1 (stereo not drawn)	-15	18%	7%	.	14%	2%
CCc1ccc2[nH]cc(C(=O)OCCOC)c(=O)c2c1	8	7%	?	5%	13%	23µM*
Cc1ccc(CNC(=O)c2cn(C3CCCCC3)c(=O)c3c2c2ccccc2n3C)o1	-86*	?	12µM*	?	?	16µM*
O=C(CC1C(=O)NCCN1CC1CCCCC1)NCCCN1CCOCC1 (stereo not drawn)	-13	10%	-3%	21%	13%	3%
COc1ccc(/C(N)=N/OC(=O)c2ccc3c(c2)OCO3)cc1OC	-62*	?	21µM*	?	0%	?
NS(=O)(=O)c1cccc(NC(=O)c2cc(-c3cccs3)nc3ccccc23)c1	-18	-18%	21µM*	?	0%	15µM*
CCCCCCCCCCOC(=O)Cn1c(COc2ccccc2)[n+](C)c2ccccc21	0	-24%	5.8µM*	-28%	-6%	2.6µM*
OCCCCNCc1ccc(OCc2ccccc2Cl)cc1	-23	?	?	?	?	?
COC(=O)c1c(NC(C)=O)sc2c1CCN(Cc1ccccc1)C2	15	4%	-4%	17%	-4%	-19%
C=C(C)c1cccc(C(C)(C)NC(=O)N2CCN(c3ccccc3)CC2)c1	4	0%	-19%	-4%	-2%	?
